Rows were chosen to be rich in hits. Some 1.3% of all compounds tested hit in one or more screens of this group.
MCL1 BIM primary: inhibitors of MCL1 binding to BIM-BH3, primary screen, biochemical, fluorescence polarization. Induced myeloid leukemia cell differentiation protein Mcl-1 (Homo sapiens), Q07820. GST-MCL1 / FITC-Bim-BH3 fluorescence polarization. inhibition, % at 10.9 µM. 0.68% of 320,000 active;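 active = inhibition above the mean inhibition of all tested compounds plus 3 SD, set per campaign, cut at about 40% in these data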;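 also: 0% = DMSO wells and 100% = unlabeled Bim-BH3 peptide control; higher means more loss of mP so more displacement of Bim peptide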
Target sequence (Q07820 whole entry, looked up): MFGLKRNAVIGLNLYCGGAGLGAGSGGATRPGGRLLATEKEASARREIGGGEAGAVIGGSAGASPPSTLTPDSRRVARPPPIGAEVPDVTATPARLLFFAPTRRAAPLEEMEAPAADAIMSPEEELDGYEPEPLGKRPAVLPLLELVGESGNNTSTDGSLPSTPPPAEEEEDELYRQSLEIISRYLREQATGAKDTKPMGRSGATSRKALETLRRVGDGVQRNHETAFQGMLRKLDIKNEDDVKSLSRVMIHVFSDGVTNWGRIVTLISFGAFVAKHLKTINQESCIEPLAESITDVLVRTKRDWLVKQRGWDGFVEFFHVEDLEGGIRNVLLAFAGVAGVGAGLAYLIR
Keap1-Nrf2 PPI: Keap1-Nrf2 protein-protein interaction inhibitors, primary screen, biochemical, fluorescence polarization, single point | Keap1 Kelch-Nrf2 peptide fluorescence polarization, 1536-well | 0.15% of 340,000 active | inhibition, % at 9.4 µM | AID 504523, 2011; in the data active = inhibition above about 12%; inconclusive = no clear call, values can overlap the other calls; inactive = below about 7.3%;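 also: human Keap1 Kelch domain with fluorescein labeled Nrf2 9mer peptide probe; 0% = neutral control wells and 100% = peptide positive control; higher means more block of Keap1 binding to Nrf2 peptide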
E coli Lon inh: inhibitors of E. coli Lon protease, primary screen, biochemical, fluorescence polarization. P0A9M0. purified E. coli Lon protease. inhibition, % at 7.94 µM. 0.42% of 360,000 active. AID 602123, 2011; in the data active = inhibition above about 13%, passing the limit was not always enough;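 also: 0% = enzyme with probe and DMSO and 100% = no enzyme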
LANA DNA inh: inhibitors of KSHV C-LANA binding to DNA, primary screen, biochemical, fluorescence polarization, FAM-LBS DNA, MBP-C-LANA, single point. Kaposi's sarcoma herpesvirus LANA C-terminal domain (residues 932-1162) DNA binding. inhibition, % at 9 µM. 0.078% of 340,000 active. AID 504423, 2011;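 active = highest replicate inhibition at or above 60% at 9 µM, even if other replicates fall short; inactive = all replicates below 60% inhibition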;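 also: 0% = neutral control wells and 100% = 4 µM acridine orange control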
GLD-1 TGE inh: GLD-1/TGE RNA complex disruptors, primary screen, biochemical, fluorescence polarization. purified GLD-1 + fluorescein TGE RNA. inhibition, % at 5.96 µM. 0.44% of 320,000 active. AID 2280, 2010;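 active = percent inhibition above a per-plate cutoff, the plate mean of test compounds plus 3 SD, cut at about 30% in these data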;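 also: 0% = DMSO wells with GLD-1 and probe and 100% = wells lacking GLD-1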
Bcl-xL primary: inhibitors of human Bcl-xL, primary screen, biochemical, fluorescence polarization, HTS. inhibition, % at 10.9 µM. Bcl-2-like protein 1 (Homo sapiens), Q07817. 0.7% of 320,000 active. GST-Bcl-xL / FITC-Bim BH3 peptide fluorescence polarization;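 active = inhibition above the mean of all tested compounds plus 3 SD, cutoff set per campaign, cut at about 30% in these data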;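 also: 0% = DMSO wells and 100% = unlabeled Bim-BH3 peptide competitor; inhibitors lower millipolarization by displacing the labeled peptide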
Target sequence (Q07817 whole entry, looked up): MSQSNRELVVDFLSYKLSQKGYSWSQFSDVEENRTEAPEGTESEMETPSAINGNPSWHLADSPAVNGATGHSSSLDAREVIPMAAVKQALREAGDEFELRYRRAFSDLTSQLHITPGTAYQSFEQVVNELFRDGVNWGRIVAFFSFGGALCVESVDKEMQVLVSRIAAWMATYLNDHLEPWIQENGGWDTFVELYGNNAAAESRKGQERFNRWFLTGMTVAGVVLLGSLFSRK
Bcl-xL conf: Bcl-xL inhibitors blocking Bim BH3 binding, confirmation, counter-screen for MCL1 inhibitor project, biochemical, fluorescence polarization. shares compounds with MCL1 BIM primary. GST-Bcl-xL / FITC-Bim BH3 peptide FP binding. inhibition, % at 10.9 µM. 54% of 1,700 active. AID 2166, 2009;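 active = inhibition above a cutoff equal to the mean inhibition of all tested compounds plus 3 SD, cut at about 30% in these data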;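 also: 0% = DMSO wells and 100% = unlabeled Bim BH3 control peptide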
MCL1 inh confirm: inhibitors of MCL1 binding to BIM-BH3, confirmation, biochemical, fluorescence polarization, triplicate. shares compounds with MCL1 BIM primary. GST-MCL1 / FITC-Bim-BH3 fluorescence polarization. inhibition, % at 10.9 µM. 61% of 1,700 active. AID 2168, 2009;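 active = inhibition above the average of all tested compounds plus 3 SD, cut at about 40% in these data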;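 also: 0% = DMSO wells and 100% = unlabeled Bim-BH3 control peptide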
Numbers without * were called inactive; ? = inconclusive; nt = no result given.

SMILES | MCL1 BIM primary | Keap1-Nrf2 PPI | E coli Lon inh | LANA DNA inh | GLD-1 TGE inh | Bcl-xL primary | Bcl-xL conf | MCL1 inh confirm
COc1ccc(C(=O)OCC(=O)NC23CC4CC(CC(C4)C2)C3)c(O)c1 | nt | nt | -5 | nt | nt | nt | nt | nt
Cc1ccc2nc(-c3ccc(-c4cccc(Cl)c4)cc3)c(NCc3ccccc3)n2c1 | 78* | -7 | -4 | 1 | 1 | 50* | 24 | 19
O=C1C(=O)c2cccnc2-c2ncccc21 | nt | nt | 11 | nt | nt | nt | nt | nt
N#CC1=C(N)NC(=S)C(C(N)=O)C1c1ccc([N+](=O)[O-])cc1 (stereo unspecified) | 12 | -3 | -4 | 1 | 3 | 13 | nt | nt
CN(Cc1ccon1)C(=O)CC1C(=O)NCCN1Cc1ccc(F)c(F)c1 (stereo unspecified) | 17 | -2 | -1 | 2 | 12 | 13 | nt | nt
COc1ccccc1CNC(=O)c1ccc(NS(C)(=O)=O)cc1 | 8 | -2 | 5 | -2 | 0 | 5 | nt | nt
N#CC1=C(N)Oc2cc(N)ccc2C1c1cccc(Br)c1 (stereo unspecified) | nt | 0 | -14 | -1 | nt | nt | nt | nt
CCCS(=O)(=O)NC(=O)C1(C)CCN(C(=O)c2c(C)noc2C)C1 (stereo unspecified) | nt | nt | 2 | nt | nt | nt | nt | nt
CC(=O)Nc1ccc(NC(=O)C(C)OC(=O)C2CCCC2)cc1 (stereo unspecified) | -11 | 2 | -1 | 0 | -5 | -19 | nt | nt
CCCOc1ccc(/C(CC)=N/NC(=O)C2(C)CC2(Br)Br)cc1 (stereo unspecified) | 112* | -1 | 5 | -1 | 112* | 97* | 7 | 0
COc1ccccc1NC(=O)CC(NC1CCCCC1)C(=O)O (stereo unspecified) | 62* | 2 | -6 | 1 | -1 | 0 | -16 | -18
COCCNC(=O)c1[nH]c(C(F)(F)F)nc1-c1ccccc1 | nt | nt | 0 | nt | nt | nt | nt | nt
O=c1c2c3c(sc2[nH]c(=S)n1Cc1ccco1)CCC3 | 48* | 1 | 6 | 0 | -2 | 8 | 17 | 41*
COCCCNC(=O)/C(C#N)=C/c1c(N2CCN(c3ccccc3)CC2)nc2c(C)cccn2c1=O | 99* | -4 | 22 | 4 | 23 | 91* | 37* | 41*
O=C(O)c1cccc(-n2cccc2/C=C/[N+](=O)[O-])c1 | 72* | -1 | -11 | 35 | 20 | 44* | 41* | 58*
COc1ccc(S(=O)(=O)N2CCCC(C(=O)NC3CC3)C2)cc1Cl (stereo unspecified) | -1 | -5 | -8 | 0 | 5 | 1 | nt | nt
Oc1[nH]c2ccccc2c1N=Nc1ccccc1Cl | nt | 1 | -6 | -3 | nt | nt | nt | nt
CN(c1ncc(C(F)(F)F)cc1Cl)N1C(=O)c2cccc(N)c2C1=O | 62* | 3 | 3 | 3 | 84* | 59* | 47* | 66*
CN(C)S(=O)(=O)c1ccc(C(=O)NCc2nnc(SCC(=O)c3ccccc3)o2)cc1 | 2 | 3 | -2 | -1 | 1 | 0 | nt | nt
CC1CCN(CC(=O)NCc2ccco2)CC1 | 68* | -4 | -9 | 0 | 1 | 2 | 6 | -5
COC(=O)CCC(=O)OC1(C)C(=O)C=C2C=C3CCCN3C=C2C1=O (stereo unspecified) | 48* | -3 | -2 | 8 | 12 | 22 | 33* | 32
CCNc1nc2c(c(=O)[nH]c(=O)n2C)n1CC(C)C | -2 | -7 | 2 | -2 | 4 | 2 | nt | nt
NC1=NC(=O)/C(=C\c2ccco2)S1 | 84* | -5 | -9 | 5 | 12 | 55* | 44* | 64*
C=CCn1c(C)cc(C)c(C#N)c1=O | 0 | 2 | -6 | -1 | 7 | 6 | nt | nt
CCC/C=C/c1ccc(CN2C(C(C)C)C(=O)N(Cc3cn(CCC4OCCO4)nn3)CCS2(=O)=O)cc1 (stereo unspecified) | nt | nt | 5 | nt | nt | nt | nt | nt
SMILES | MCL1 BIM primary | Keap1-Nrf2 PPI | E coli Lon inh | LANA DNA inh | GLD-1 TGE inh | Bcl-xL primary | Bcl-xL conf | MCL1 inh confirm
CNc1cccccc1=S | 78* | 3 | 1 | 6 | 28 | 54* | 28 | 27
Cc1cccc(C)c1-n1nnnc1C(c1ccccc1)N1CCN(C/C=C/c2ccccc2)CC1 (stereo unspecified) | nt | nt | -2 | nt | nt | nt | nt | nt
Cc1cc(S(=O)(=O)Cc2noc(-c3c(C)noc3C)n2)c(C)cc1Cl | -1 | -4 | -6 | -2 | 4 | 5 | nt | nt
COc1cccc(NC(=O)C(C)SCc2ccccc2)c1 (stereo unspecified) | 4 | -2 | -4 | -1 | 3 | 9 | nt | nt
COc1cc2c3nnc(-c4ccc(F)cc4)c-3cn(Cc3cccc(C)c3)c2cc1OC | 99* | 8 | -60 | 26 | 50* | 96* | 85* | 90*
O=C(NNC(=O)c1ccccc1F)c1cccc(-n2cccc2)c1 | 65* | -7 | -13 | 7 | -1 | 7 | 23 | 92*
O=C(Nc1ccc(Cl)cc1)C1Cc2c(-c3ccccc3Oc3ccccc3)ccnc2O1 (stereo unspecified) | nt | nt | -1 | nt | nt | nt | nt | nt
Cc1ccc([N+](=O)[O-])cc1-c1ccc(/C=C(\C#N)c2[nH]nc(N)c2C#N)o1 | 49* | -3 | -10 | 0 | 7 | 9 | 54* | 84*
Cn1cccc1CN1CCC[C@]2(N[C@H](c3ccc(C(F)(F)F)cc3)[C@@H]3C(=O)N(Cc4ccccc4)C(=O)[C@@H]32)C1=O | nt | nt | -5 | nt | nt | nt | nt | nt
CN(C)c1nc(-c2cn(CCC#N)c3ccccc23)cs1 | 69* | -8 | 16 | 1 | 34* | 65* | 34* | 49*
CCN(CC)Cc1c(O)ccc2c1O/C(=C\C=C\c1ccccc1)C2=O | 19 | -84 | -77 | 14 | 12 | 27 | nt | nt
